# Assay results reported in PubChem BioAssay (NCATS).
# Records with an inconclusive call do not appear. Calls of active or inactive are those of the source. Unless noted, calls come from the whole dose curve; as a rule, active = well fitted curve in the direction sought with a large enough effect; inconclusive = small, poorly fitted or top-dose-only effect, or another doubt; inactive = no such curve, though single readings can be large; an effect the other way counts as inactive or inconclusive.
# Legend:
# [1] = molecular target: Cytochrome P450 3A4 (Homo sapiens) (UniProt P08684); assay: qHTS Assay for Inhibitors and Substrates of Cytochrome P450 3A4 (AID 884); note: % is set by controls: 0 for no effect and ±100 for the full control effect; nearly all actives have a fitted effect of over 50% in size
# Chain of Cytochrome P450 3A4 (Homo sapiens) (P08684 whole entry, looked up): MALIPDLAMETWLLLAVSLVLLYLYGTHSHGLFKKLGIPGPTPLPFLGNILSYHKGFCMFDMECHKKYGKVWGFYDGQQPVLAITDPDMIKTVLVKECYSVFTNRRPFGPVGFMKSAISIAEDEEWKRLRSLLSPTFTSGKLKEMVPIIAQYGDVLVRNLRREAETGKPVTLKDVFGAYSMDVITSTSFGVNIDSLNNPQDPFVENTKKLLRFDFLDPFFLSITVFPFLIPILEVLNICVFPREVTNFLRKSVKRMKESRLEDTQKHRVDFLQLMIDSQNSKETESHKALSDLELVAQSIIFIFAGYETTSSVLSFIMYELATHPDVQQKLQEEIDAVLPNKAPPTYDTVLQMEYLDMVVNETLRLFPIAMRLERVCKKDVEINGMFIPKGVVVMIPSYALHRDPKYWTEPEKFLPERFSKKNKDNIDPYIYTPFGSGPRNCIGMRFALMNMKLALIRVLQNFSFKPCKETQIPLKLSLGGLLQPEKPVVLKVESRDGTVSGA
# How it was run: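 Luminescent readout of luciferin produced by CYP3A4 (20 nM) dealkylation of Luciferin-PPXE, 25 uM (its KM). NADPH-driven reaction ran 60 min at RT after 10 min compound preincubation; data scaled to 57 uM ketoconazole as 100% inhibition.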
# [2] = Confirmation and Secondary Assay for Modulators of Hemoglobin Beta Chain Splicing at IVS2 654 locus (AID 910);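 note: per-well total GFP intensity by laser scanning cytometry after 2-day treatment; % of control where 0% means no effect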
# How it was run: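 HeLa cells stably carrying EGFP interrupted by mutant beta-globin IVS2-654 intron (CMV-driven) were treated with compound for 2 days at 37C; corrected splicing was scored as total peak GFP intensity per well (488 nm excitation, 500-520 nm emission).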
# [3] = Confirmation and Secondary Assay for Modulators of Hemoglobin Beta Chain Splicing at IVS2 705 locus (AID 930);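 note: HeLa cells stably expressing the EGFP-705 splicing reporter; GFP fluorescence per well restored by corrected splicing of the IVS2-705 intron in EGFP; % of control where 0% means no effect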
# How it was run: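 Fluorescence gain (488 nm laser, 500-520 nm PMT) reflects restored correct splicing of a mutant IVS2-705 intron inside EGFP in stably transfected HeLa cells after 2-day compound treatment.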
# [4] = qHTS Assay for Lipid Storage Modulators (AID 1519; calls by dose curve; for activity change, negative = inhibition: % is set by controls: 0 for no effect and ±100 for the full control effect); conditions: Drosophila S3 cells, BODIPY lipid droplet/cell ratio, laser cytometry, cells loaded with oleic acid; for activity change, negative = inhibition: at 57.5 µM (top of the series)
# How it was run: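 Cells seeded at 5,000 per well were treated with compounds over a concentration series and loaded with oleic acid (400 uM, as added). Lipid droplet fluorescence (488 nm excitation, 500-530 nm channel) was read by laser-scanning cytometry and normalized to 20 uM Triacsin C.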
# [5] = molecular target: Cytochrome P450 3A4 (Homo sapiens) (UniProt P08684); assay: qHTS Assay for Activators of Cytochrome P450 3A4 (AID 885); note: nearly all actives have a fitted effect of over 65% in size
# How it was run: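 Luminescent readout of luciferin formed from 25 uM Luciferin-PPXE (KM level) by 20 nM CYP3A4 in 200 mM KPO4, with 60 min NADPH-driven reaction at room temperature after 10 min compound exposure. Ketoconazole (57 uM) defined 100% inhibition.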
# [6] = measured here: cell count channel max response
# [7] = measured here: lipid channel max response
Structure (SMILES),Potency [1],Potency [2],Potency [3],"activity change, negative = inhibition [4]","max response [4, 6]","max response [4, 7]",Potency [5]
O=c1cc(-c2ccc(O)cc2)oc2cc(OC3OC(CO)C(O)C(O)[C@H]3O[C@@H]3OC[C@@](O)(CO)C3O)cc(O)c12 (some centres not stated),inactive,inactive,inactive,1.57% (inactive),23.4%,26.6%,
C=CCCCCCCCCCCCC(O)CC(O)CO (configuration not stated) (tested in a mixture with another compound),inactive,inactive,inactive,11.1% (inactive),1.75%,15.4%,
CC(=O)OCCC(C)CCC=C(C)C (configuration not stated),inactive,inactive,inactive,5.97% (inactive),4.67%,12.4%,
CC(C)c1ccc2c(c1)CCC1C(C)(C(N)=O)CCCC21C (configuration not stated),,inactive,inactive,-15.9% (inactive),-2.05%,-18.2%,inactive
CC(C1OC(C)(C)C(O)C1O)C1CC[C@@]2(C)C3=CCC4C(C)(C)C(=O)CC[C@]4(C)C3CC[C@@]12C (some centres not stated),inactive,inactive,inactive,5.14% (inactive),-0.971%,3.6%,
CC(C)=CCC/C(C)=C/COc1ccc2ccc(=O)oc2c1,,inactive,inactive,-1.25% (inactive),27.3%,28.1%,inactive
CCCCCc1c2c(cc(O)c1C(=O)O)OC(=O)c1c(cc(OC)cc1C(=O)CCCC)O2,,inactive,inactive,7.58% (inactive),12.3%,21.9%,inactive
CC(=O)OC1CC2C(C)(C)C(O)CCC2(C)C2CC[C@]3(C)C(=CC(=O)OC3c3ccoc3)C12C (some centres not stated),,inactive,inactive,-0.0065% (inactive),-9.39%,-0.419%,inactive
CCCCCCCCCCCCCCC(C(=O)O)C(O)(CC(=O)OC)C(=O)O (configuration not stated),inactive,inactive,inactive,5.93% (inactive),16.5%,25.2%,
CC(C)=CC1C(C(=O)O)C1(C)C (configuration not stated),inactive,inactive,inactive,7.47% (inactive),18%,29.9%,
O=c1c(O)cccc2cc(O)c(O)c(O)c12,,inactive,,9.52% (inactive),11.8%,24.4%,inactive
COC(=O)Oc1ccccc1C(=O)O,inactive,inactive,inactive,5.3% (inactive),15.1%,21.1%,
CCOC(=O)C(CCc1ccccc1)NC(C)C(=O)N1CCCC1C(=O)O (configuration not stated),inactive,inactive,inactive,10.8% (inactive),9.89%,24.1%,
CCC(=O)OC1C2CC3=C4CC(=O)OC(c5ccoc5)[C@]4(C)CCC3[C@@](C)(C2=O)C(CC(=O)OC)C1(C)C (some centres not stated),inactive,inactive,inactive,-15.8% (inactive),-7.4%,-17%,
C=CCSCC(N)C(=O)O (configuration not stated),inactive,inactive,inactive,7.56% (inactive),17.4%,25.7%,
CC(C)=CC1C(CO)C1(C)C (configuration not stated),inactive,inactive,inactive,4.52% (inactive),11.9%,18.1%,
CNC(CC(=O)O)C(=O)O (configuration not stated),inactive,inactive,inactive,0.835% (inactive),10.8%,11.7%,
CC1=C(/C=C/C(C)=C/C=C/C(C)=C/C=C/C=C(C)/C=C/C=C(C)/C=C/C(=O)[C@]2(C)CC(O)CC2(C)C)C(C)(C)CC(O)C1 (some centres not stated),inactive,inactive,inactive,7.14% (inactive),11.8%,22.4%,
CC1C(O)CC2C(C(=O)O)=CO[C@@H](O[C@H]3OC(CO)C(O)C(O)C3O)C21 (some centres not stated),inactive,,inactive,4.54% (inactive),10.9%,15.2%,
CCC(CO)NCCNC(CC)CO (configuration not stated),inactive,inactive,inactive,-3.77% (inactive),8.09%,6.63%,
OCC1OC(n2cnc3c(Cl)ncnc32)C(O)C1O (configuration not stated),inactive,inactive,inactive,1.41% (inactive),10.1%,10.3%,
CC1OC(n2cc(F)c(=O)[nH]c2=O)C(O)C1O (configuration not stated),inactive,inactive,inactive,5.38% (inactive),14%,19.9%,
C#CCCCCCCCCCCCC(O)CC(O)CO (configuration not stated),,inactive,inactive,15.6% (inactive),3.34%,18.3%,inactive
CC1=C2C(=COC(C)C2C)C(=O)C(C(=O)O)=C1O (configuration not stated),,inactive,inactive,4.18% (inactive),-1.22%,4.23%,
CC(=O)Oc1cc2c(c(C)c1OC(C)=O)CC=C1[C@]3(C)CC[C@]4(C)CC[C@@](C)(C(=O)O)CC4[C@]3(C)CC[C@]12C (some centres not stated),,inactive,inactive,-5.08% (inactive),-7.33%,-12.4%,inactive
CC(CN(C)C)CN1c2ccccc2Sc2ccccc21 (configuration not stated),,inactive,inactive,6.07% (inactive),-0.564%,10.9%,
O=C(/C=C(\O)c1ccccc1)c1ccccc1O,,inactive,inactive,-15.7% (inactive),-12.9%,-24.5%,inactive

Structure (SMILES),Potency [1],Potency [2],Potency [3],"activity change, negative = inhibition [4]","max response [4, 6]","max response [4, 7]",Potency [5]
CC(=O)c1c(O)c(C)c(O)c2c1OC1=CC(=O)C(C(C)=O)C(=O)C12C (configuration not stated),,inactive,inactive,6.96% (inactive),24.8%,22.6%,
CCC(C)(C)C(=O)OC1CC(C)C=C2C=CC(C)C(CCC3CC(O)CC(=O)O3)C21 (configuration not stated),,inactive,inactive,-9% (inactive),2.37%,-4.92%,
C=CCCCCCCCCCCCC(O)CC(O)COC(C)=O (configuration not stated),,inactive,inactive,12.3% (inactive),4.88%,15.5%,inactive
CC1OC(OCC2OC(Oc3c(-c4ccc(O)c(O)c4)oc4cc(O)cc(O)c4c3=O)C(O)C(O)C2O)[C@@H](O)C(O)C1O (some centres not stated),,inactive,inactive,4.3% (inactive),4.35%,10.1%,
C#CCCCCCCCCCCCc1ccco1,,inactive,inactive,2.25% (inactive),8.94%,11.4%,inactive
O=C(CC(=O)c1ccccc1)c1ccccc1,,inactive,inactive,2.34% (inactive),-0.636%,4.72%,inactive
CC(=O)OCC1=C(C(=O)O)N2C(=O)C(NC(=O)Cc3cccs3)C2SC1 (configuration not stated),,inactive,inactive,9.08% (inactive),8.85%,22%,inactive
CC(=O)OC1C[C@]2(C)C(C(C)=O)CCC2C2CCC3=CC(=O)CC[C@@]3(C)C12 (some centres not stated),,inactive,inactive,9.05% (inactive),25.2%,39.7%,
CC(=O)OCC(=O)[C@@]1(O)CCC2C3CC(C)C4=CC(=O)C=CC4(C)C3C(O)CC21C (some centres not stated),,inactive,inactive,2.16% (inactive),-9.81%,-3.93%,inactive
COc1cc(O)c(C(=O)/C=C/c2ccccc2)c(OC)c1,,inactive,inactive,-11.9% (inactive),2.78%,-7.25%,inactive
C#C[C@@]1(O)CCC2C3CCc4cc(O)ccc4C3CC[C@@]21C (some centres not stated),,inactive,inactive,6.48% (inactive),1.86%,11.2%,
COC(=O)CCC(C)C1CCC2C3C(O)C[C@@H]4CC(O)CC[C@@]4(C)C3CC(O)[C@]12C (some centres not stated),,inactive,inactive,2.8% (inactive),-0.322%,3.42%,
NCC1O[C@@H](O[C@H]2C(O)C(O[C@@H]3C(O[C@H]4OC(CO)C(O)C(O)C4N)C(N)CC(N)[C@H]3O)O[C@@H]2CO)C(N)C(O)C1O (some centres not stated),,inactive,inactive,10.8% (inactive),18.8%,35.3%,
O=c1c(O)c(-c2ccccc2)oc2cc(O)ccc12,,inactive,inactive,6.29% (inactive),-1.89%,5.57%,inactive
C=CCCCCCCCCCCC/C=C/C(O)COC(C)=O (configuration not stated),,inactive,inactive,8.71% (inactive),8.46%,19.5%,inactive
C[C@]12CCC(=O)C=C1CCC1C2C(O)C[C@]2(C)C1CC[C@]2(O)C(=O)CO (some centres not stated),,inactive,inactive,12.8% (inactive),7.87%,21.1%,
C[C@]12CCC3c4ccc(OC(=O)c5ccccc5)cc4CCC3C1CCC2=O (some centres not stated),,inactive,inactive,11.1% (inactive),14.4%,28.4%,
NC(C(=O)NC1C(=O)N2C(C(=O)O)=C(Cl)CSC12)c1ccccc1 (configuration not stated),,inactive,inactive,8.35% (inactive),18.8%,24.9%,inactive
CC(C)=CCOc1cc2oc(=O)ccc2cc1O,,inactive,inactive,12.4% (inactive),-16.3%,-2.91%,inactive
CC1(C)OC2CC3C4CCC5=CC(=O)CCC5(C)C4(F)C(O)CC3(C)[C@]2(C(=O)CCl)O1 (some centres not stated),,inactive,inactive,8% (inactive),13.8%,26.2%,inactive
COc1cc(O)cc(/C=C/c2ccccc2)c1,,inactive,inactive,5.85% (inactive),-8.15%,-0.333%,inactive
CC(C)=CCCC(C)C1CC[C@@]2(C)C3=C(CC[C@@]12C)C1(C)CCC(O)C(C)(C)C1CC3 (some centres not stated),,inactive,inactive,6.04% (inactive),10.4%,15.7%,
CC1=C(C(=O)O)N2C(=O)C(NC(=O)C(N)c3ccccc3)C2SC1 (configuration not stated),,inactive,inactive,9.95% (inactive),9.88%,24.8%,
CC(=O)OC[C@@]1(O)C[C@]23CCC4c5ccoc5CC[C@@]4(C)C2CCC1C3 (some centres not stated),,,inactive,6.91% (inactive),7.17%,15.2%,inactive
COC1=CC(=O)C(O)=C/C1=C\C=C\c1ccccc1,,inactive,inactive,-23.3% (inactive),-8.41%,-29.1%,inactive
CC(C)C1=CC2=CCC3[C@@](C)(CCC[C@@]3(C)C(=O)O)C2CC1 (some centres not stated),,inactive,inactive,4.85% (inactive),5.3%,10.4%,inactive
